Source: PubChem BioAssay (Tox21)
Inconclusive results are not listed. Entries that show only a call come without a potency. The source made the active and inactive calls. Unless noted, calls come from the whole dose curve; as a rule, active = well fitted curve in the direction sought with a large enough effect in the repeat runs; inconclusive = weak or mixed curves; inactive = no such curve, though single readings can be large; an effect the other way counts as inactive or inconclusive.

How the values were obtained:
[1] = qHTS assay to identify small molecule antagonists of the estrogen receptor alpha (ER-alpha) signaling pathway using the BG1 cell line in the presence of 0.1 nM 17-beta-estradiol - cell viability counter screen (AID 1259241); note: nearly all actives have a fitted effect of over 40% in size
Summary of the method: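 CellTiter-Fluor read (30 min, 37C) on ER-alpha/ERE-luc VM7Luc4E2 cells; 22 hr compound treatment; agonist 0.1 nM E2 final; same-well multiplex.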

[2] = qHTS assay to identify small molecule antagonists of the androgen receptor (AR) signaling pathway using the MDA cell line in the presence of 0.5 nM R1881 - cell viability counter screen (AID 1259242); note: nearly all actives have a fitted effect of over 45% in size
Summary of the method: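 Cells seeded at 3,000/well and allowed 5 hr at 37C, 0% CO2 before compound transfer and R1881 (0.5 nM final) addition; 16 hr later, live-cell protease fluorescence indicated cytotoxicity.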

[3] = target: Estrogen receptor (Homo sapiens) (UniProt P03372); assay: qHTS assay to identify small molecule antagonists of the estrogen receptor alpha (ER-alpha) signaling pathway using the BG1 cell line in the presence of 0.1 nM 17-beta-estradiol (AID 1259244); note: nearly all actives have a fitted effect of over 50% in size
Summary of the method: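 Luciferase signal from VM7Luc4E2 ERE-reporter cells, co-dosed with test compound and 0.1 nM final 17beta-estradiol for 22 h, read with ONE-Glo.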

[4] = qHTS assay to identify small molecule HDAC inhibitors (AID 1259364); note: potency is the fitted concentration of half-maximal effect;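 note: wild-type HCT-116 cells with endogenous class I/II HDAC activity; nearly all actives have a fitted effect of over 45% in size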
Summary of the method: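 HCT-116 wt cells, 1,500/well, overnight attach. Compounds (DMSO) 2 h, 37 °C. HDAC-Glo I/II, 30 min RT. Luminescence.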

[5] = qHTS assay to identify small molecule HDAC inhibitors - cell viability counter screen (AID 1259365); note: series mostly up to about 92 µM; nearly all actives have a fitted effect of over 50% in size
Summary of the method: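 To flag cytotoxic hits, 1,500 wild-type HCT-116 cells per well, plated the day before, receive test compounds for 2hr at 37 C before CellTiter-Glo reagent and a luminescence read.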

[6] = qHTS assay to identify small molecule antagonists of the sonic hedgehog signaling (Shh) pathway - cell viability counter screen (AID 1259367); note: nearly all actives have a fitted effect of over 55% in size
Summary of the method: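 Viability was read by CellTiter-Fluor fluorescence in the same wells, reagent added 23 hr into compound treatment and incubated 1 hr at 37C. The 3T3 Gli1-Luc reporter cells (2,000/well) received conditioned medium after compound and ran 24 hr.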

[7] = qHTS assay to identify small molecule agonists of the sonic hedgehog signaling (Shh) pathway (AID 1259368; calls by dose curve; note: nearly all actives have a fitted effect of over 15% in size; note: potency is the fitted concentration of half-maximal effect)
Summary of the method: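 Following a 24 hr incubation with DMSO-dissolved compounds at 37 C, 5% CO2, Gli1-Luc NIH/3T3-derived cells received luciferase reagent for 30 min at room temperature prior to luminescence measurement.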

[8] = qHTS assay to identify small molecule antagonists of the sonic hedgehog signaling (Shh) pathway (AID 1259369; calls by dose curve; note: nearly all actives have a fitted effect of over 45% in size)
Summary of the method: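 Read-out is luminescence from a firefly luciferase gene controlled by the Gli1 response element, in 3T3Gli1-Luc cells pre-incubated 4hr then exposed to compounds and conditioned medium for 24hr.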

[9] = qHTS assay to identify small molecule agonists of the estrogen receptor beta (ER-beta) signaling pathway - cell viability counter screen (AID 1259380); note: nearly all actives have a fitted effect of over 30% in size; note: potency is the fitted concentration of half-maximal effect
Summary of the method: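 Compounds dissolved in DMSO were pin-transferred onto ER-beta-UAS-bla HEK293T cells that had settled 6 hr, and exposure ran 16 hr at 37C. Following the reporter read, CellTiter-Glo luminescence after 30 min at room temperature indicated cytotoxicity.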

[10] = qHTS assay to identify small molecule antagonists of the estrogen receptor beta (ER-beta) signaling pathway - cell viability counter screen (AID 1259382);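 note: HEK293T cells carrying ER-beta-UAS-bla reporter stimulated with estradiol; series mostly up to about 92 µM; nearly all actives have a fitted effect of over 55% in size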
Summary of the method: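 CellTiter-Glo ATP luminescence measured after the LiveBLAzer read in the same wells; ER-beta-UAS-bla HEK293T cells, 16 hr compound treatment with 1nM 17-beta-estradiol agonist at 37C, 5% CO2.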

[11] = target: Estrogen receptor (Homo sapiens) (UniProt P03372); assay: qHTS assay to identify small molecule agonists of the estrogen receptor alpha (ER-alpha) signaling pathway in the presence of an antagonist (AID 1259383; calls by dose curve; note: top concentration of the series differs between compounds; nearly all actives have a fitted effect of over 15% in size)
Summary of the method: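 Luminescent ERE-luciferase reporter, VM7Luc4E2 cells (endogenous ER-alpha); 10.0nM ICI-182,780 final; 15-point compound titration; 22hr at 37C; ONE-Glo, 30min RT.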

[12] = qHTS assay to identify small molecule agonists of the sonic hedgehog signaling (Shh) pathway - cell viability counter screen (AID 1259366); note: nearly all actives have a fitted effect of over 50% in size
Summary of the method: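 Fluorescence from CellTiter-Fluor reports live cells in this counter screen. NIH/3T3-derived Gli1-Luc reporter cells receive test compounds for 24hr at 37C; reagent goes in at 23hr.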

[13] = target: Estrogen receptor beta (Homo sapiens) (UniProt Q92731); assay: qHTS assay to identify small molecule agonists of the estrogen receptor beta (ER-beta) signaling pathway (AID 1259377; active = well fitted activation curve with a large enough effect in the signal ratio in the repeat runs, not every such curve was filed as active; the % refers to the signal ratio)
Summary of the method: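 Screening used GripTite ER-beta-UAS-bla cells held in 2% charcoal-stripped FBS medium. After overnight (16 hr) compound incubation at 37C, beta-lactamase activity was detected with a FRET substrate by fluorescence.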

[14] = qHTS assay to identify small molecule agonists of the androgen receptor (AR) signaling pathway in the presence of an antagonist - cell viability counter screen (AID 1259379);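 note: MDA-kb2 human breast cancer cells carrying an MMTV luciferase reporter; series mostly up to about 92 µM; nearly all actives have a fitted effect of over 25% in size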
Summary of the method: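 Each compound was tested at 15 concentrations on MDA-kb2 cells in the presence of 3.0uM nilutamide. Viability was measured by CellTiter-Fluor fluorescence after a 16 hr incubation at 37C in a CO2-free atmosphere.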

[15] = qHTS assay to identify small molecule phospholipidosis (PLD) inducers (AID 1259344; active = well fitted curve in the direction sought with a large enough effect; an effect the other way counts as inactive or inconclusive)
Summary of the method: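 Phospholipid accumulation was scored by imaging: fixed, Hoechst-counterstained HepG2 cells stained with LipidTOX Red after 24 h compound exposure at 37 C. Read-outs were pit count and pit intensity per well or per cell, with amiodarone and DMSO controls.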

[16] = target: Estrogen receptor beta (Homo sapiens) (UniProt Q92731); assay: qHTS assay to identify small molecule antagonists of the estrogen receptor beta (ER-beta) signaling pathway (AID 1259378; active = well fitted inhibition curve with a large enough effect in the signal ratio in the repeat runs, not every such curve was filed as active; the % refers to the signal ratio)
Summary of the method: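 Antagonist mode: compounds added to beta-lactamase reporter HEK293T ER-beta-UAS cells stimulated with E2 (1nM final), 16 hr at 37C. LiveBLAzer B/G FRET substrate, 2 hours room temperature, fluorescence read-out.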

[17] = qHTS assay to identify small molecule agonists or antagonists of the thyroid stimulating hormone receptor (TSHR) signaling pathway - wild type cell line counter screen (AID 1259384; calls by dose curve)
Summary of the method: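 Counter screen in untransfected Hek293: compounds (15-point titration, triplicate) plus phosphodiesterase inhibitor Ro20-1724 added after 18 h plating; 30 min RT. Intracellular cAMP via competitive d2/cryptate immunoassay, 1 h incubation.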

Sequence of Estrogen receptor (Homo sapiens) (P03372 whole entry, looked up): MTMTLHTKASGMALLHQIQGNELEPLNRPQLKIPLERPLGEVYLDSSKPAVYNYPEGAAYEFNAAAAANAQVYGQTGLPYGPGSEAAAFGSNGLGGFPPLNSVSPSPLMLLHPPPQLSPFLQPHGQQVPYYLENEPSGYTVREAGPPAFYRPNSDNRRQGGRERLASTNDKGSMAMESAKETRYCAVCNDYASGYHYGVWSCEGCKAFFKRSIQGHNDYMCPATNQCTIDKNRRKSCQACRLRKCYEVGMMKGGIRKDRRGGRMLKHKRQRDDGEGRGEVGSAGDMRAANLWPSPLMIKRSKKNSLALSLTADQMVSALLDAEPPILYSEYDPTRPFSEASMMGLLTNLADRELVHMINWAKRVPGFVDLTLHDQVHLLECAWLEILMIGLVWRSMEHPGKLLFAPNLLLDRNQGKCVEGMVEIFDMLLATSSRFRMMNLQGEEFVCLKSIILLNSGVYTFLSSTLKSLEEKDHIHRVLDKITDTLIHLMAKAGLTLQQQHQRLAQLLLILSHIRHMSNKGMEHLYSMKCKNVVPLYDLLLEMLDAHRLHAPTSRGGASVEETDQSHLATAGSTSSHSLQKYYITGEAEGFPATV
Sequence of Estrogen receptor beta (Homo sapiens) (Q92731 whole entry, looked up): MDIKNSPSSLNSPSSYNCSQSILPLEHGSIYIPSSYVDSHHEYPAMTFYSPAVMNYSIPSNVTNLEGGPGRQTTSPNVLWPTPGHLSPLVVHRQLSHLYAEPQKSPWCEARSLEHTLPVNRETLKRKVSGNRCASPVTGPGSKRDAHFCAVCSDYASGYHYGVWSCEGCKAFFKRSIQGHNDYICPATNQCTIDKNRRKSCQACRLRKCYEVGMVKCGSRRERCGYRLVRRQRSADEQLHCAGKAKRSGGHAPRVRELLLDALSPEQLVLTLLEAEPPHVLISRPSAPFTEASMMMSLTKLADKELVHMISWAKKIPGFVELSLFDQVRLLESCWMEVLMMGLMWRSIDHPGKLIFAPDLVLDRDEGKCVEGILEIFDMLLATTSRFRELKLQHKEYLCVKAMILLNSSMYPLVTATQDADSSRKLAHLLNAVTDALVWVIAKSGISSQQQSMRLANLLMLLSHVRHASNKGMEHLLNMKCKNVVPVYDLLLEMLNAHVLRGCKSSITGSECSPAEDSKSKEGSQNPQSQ

| Structure (SMILES) | outcome [1] | outcome [2] | outcome [3] | Potency [4] | outcome [5] | outcome [6] | Potency [7] | Potency [8] | Potency [9] | Potency [10] | Potency [11] | Potency [12] | outcome [13] | Potency [14] | Potency [15] | Potency [16] | outcome [17] |
| --- | --- | --- | --- | --- | --- | --- | --- | --- | --- | --- | --- | --- | --- | --- | --- | --- | --- |
| Cc1ccc(Nc2ccc(O)c3c2C(=O)c2ccccc2C3=O)cc1 | inactive | inactive | inactive | inactive | inactive | inactive | inactive | inactive | inactive | inactive | inactive |  |  |  |  |  |  |
| O=[N+]([O-])c1ccc(Oc2ccc([N+](=O)[O-])cc2)cc1 | inactive | inactive | inactive | inactive | inactive | inactive | inactive | inactive | inactive | inactive | inactive | inactive | inactive | inactive |  |  |  |
| COCCOC(=O)CC#N |  | inactive | inactive | inactive | inactive | inactive | inactive | inactive | inactive | inactive |  |  | inactive | inactive |  |  |  |
| [O-][N+](=Nc1ccccc1)c1ccccc1 | inactive | inactive | inactive | 9690 nM (active) | inactive | inactive |  | inactive | inactive | inactive | inactive | inactive | inactive | inactive | inactive | inactive |  |
| CC(C)COC(=O)c1ccccc1O | inactive | inactive | inactive | inactive | inactive | inactive | inactive | inactive | inactive | inactive | inactive | inactive |  | inactive |  |  |  |
| OCC(CO)(CO)COCC(CO)(CO)CO | inactive | inactive | inactive | inactive | inactive | inactive | inactive |  | inactive | inactive |  | inactive |  | inactive |  |  |  |
| C=C(C)C(=O)OCCC(C)OC(=O)C(=C)C (stereo not given) |  | inactive | inactive | inactive | inactive | inactive | inactive | inactive | inactive | inactive | inactive | inactive |  | inactive |  |  | inactive |
| NC(=O)CCCCC1CCSS1 (stereo not given) |  | inactive | inactive | inactive | inactive | inactive | inactive | inactive | inactive | inactive |  | inactive |  | inactive | inactive |  |  |
| C[C@H](O)C(=O)Nc1c(I)c(C(=O)NC(CO)CO)c(I)c(C(=O)NC(CO)CO)c1I | inactive | inactive | inactive |  | inactive | inactive | inactive | inactive | inactive | inactive |  | inactive | inactive | inactive | inactive | inactive | inactive |
| COc1ccc(N=[N+]([O-])c2ccc(OC)cc2)cc1 | inactive | inactive | inactive |  | inactive | inactive | 121 nM (active) | inactive |  | inactive | inactive | inactive | inactive | inactive |  |  | inactive |
| CC(C)(O)Cc1ccccc1 | inactive | inactive | inactive |  | inactive | inactive | inactive | inactive | inactive | inactive | inactive |  | inactive | inactive |  | inactive |  |
| c1ccc(CCCc2ccccn2)cc1 | inactive | inactive | inactive |  | inactive | inactive | inactive | inactive | inactive | inactive |  | inactive | inactive | inactive |  | inactive | inactive |
| CC(C)c1cccc(O)c1 | inactive | inactive | inactive | inactive | inactive | inactive | inactive | inactive | inactive | inactive |  | inactive | inactive | inactive |  | inactive |  |
| Oc1cc(O)c2c(c1)O[C@H](c1ccc(O)c(O)c1)[C@H](O)C2 | inactive | inactive | inactive |  | inactive | inactive | inactive | inactive | inactive | inactive |  |  | inactive | inactive | inactive |  | inactive |
| COC(C(=O)O)c1ccccc1 (stereo not given) |  | inactive |  | inactive | inactive | inactive | inactive | inactive | inactive | inactive |  |  |  | inactive |  |  | inactive |
| CCCc1ccccc1O |  | inactive |  | inactive | inactive | inactive | inactive | inactive | inactive | inactive |  | inactive | inactive | inactive |  | inactive | inactive |
| COC[C@H](c1ccc(C(F)(F)F)cc1)N1CCN(C2(C)CCN(C(=O)c3c(C)ncnc3C)CC2)C[C@H]1C | inactive | inactive | inactive | inactive | inactive | inactive | inactive | inactive | 2660 nM (active) | inactive | inactive | inactive | inactive | inactive |  | inactive | inactive |
| CCn1c(=O)c2c(nc(/C=C/c3ccc(OC)c(OC)c3)n2C)n(CC)c1=O | inactive | inactive |  | inactive | inactive | inactive | inactive |  |  | inactive |  |  |  | inactive |  |  | inactive |
